# Source: publication PMC5540273 (PLoS ONE, 2017)
# Tested on: TAOK2
# Settings: concentration: 1 μM, replicates: in singlicate; n = 1
# 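Also: KINOMEscan kinase panel screen.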
row,SMILES,%Inh [%]
1,Cl.c1ccc(-c2n[nH]cc2-c2ccnc(-c3ccc(CN4CCOCC4)cc3)c2)nc1 [GW776245],5
2,Cc1nnc(-c2ccc3occ(-c4ccc(S(C)=O)cc4)c3c2)[nH]1 (centres unmarked),0
3,Cn1ccc2ncnc(Oc3ccc(Nc4nc5ccccc5[nH]4)cc3)c21,0
4,COc1cc2ncn(-c3cc(OCC4CCCO4)c(C(N)=O)s3)c2cc1OC (centres unmarked) [GSK204607],0
5,Cc1cccc(-c2nc(-c3ccc(S(C)(=O)=O)cc3)sc2-c2ccnc(NCCc3ccccc3)c2)c1,12
6,COC(=O)c1c(-c2ccccc2)c2cc(C(=O)O)ccc2c(=O)n1Cc1ccccc1,20
7,Cl.Oc1ccc(-c2nc(-c3ccccc3)[nH]c2-c2ccncc2)cc1 [SB-428218],0
8,CC(=O)Nc1nc2cnc(Nc3cc(NC(=O)c4cccc(CCC#N)c4)ccc3C)nc2s1,0
9,CSc1nn2c(=O)cc(N3CCOCC3)nc2n1Cc1cccc(C(F)(F)F)c1C [GSK2363608],0
10,O=C(Nc1n[nH]c2nc(-c3nccs3)c(Br)cc12)C1CCCC1 [SB-742609],0
11,CCn1c(-c2ccccn2)nc2cnccc21 [SB-736398],33
12,NC(=O)c1nnc2ccccc2c1N,28
13,COc1ccc(Nc2nccc(NCCNC(=O)Nc3ccccc3F)n2)cc1 [GSK1379901],0
14,Cc1cc(N2Cc3ccccc3C2)nc(Nc2ccc(S(=O)(=O)N3CCOCC3)cc2)n1.Cl [GSK1669917],0
15,CC1=C(C(=O)Nc2cc3cn[nH]c3cc2F)C(c2ccc(C(F)(F)F)cc2)CC(=O)N1 (centres unmarked) [GSK429286],0
16,COC(=O)c1c(-c2ccccc2)c2cc(OC)ccc2c(=O)n1Cc1ccccc1,0
17,O=C(O)COc1ncnc2cc(-c3ccc4[nH]ncc4c3)sc12,0
18,Nc1nc(-c2nccs2)c(-c2ccnc3ccccc23)s1 [GW693542],0

row,SMILES,%Inh [%]
1,Cn1cncc1-c1ccc2ncnc(Nc3ccc(OCc4ccccc4)cc3)c2c1 [GW320571],0
2,O=C(Nc1ccc2c(c1)OCO2)NC1CCN(c2ccnc(Nc3ccc(F)cc3)n2)C1 (centres unmarked) [GSK1379724],0
3,Cc1ccccc1-n1cnc2c(N)ncnc21 [SKF-97510],0
4,Cn1ccc2ncnc(Oc3ccc(NC(=O)Nc4ccccc4)cc3)c21,0
5,O=C1NC(=O)C(N2CCc3ccccc32)=C1c1ccccc1Cl [SB-373598],100
6,O=C(Nc1ccccc1)Nc1cccc(Oc2ccc3nccn3n2)c1,0
7,Nc1ncnc2[nH]c(-c3ccccc3)nc12 [AH5015],0
8,CS(=O)(=O)c1ccc(-c2c(-c3ncn[nH]3)sc(N3CCOCC3)c2C#N)cc1,0
9,Cc1c(O)cccc1Nc1ccnc2ccc(C(F)(F)F)cc12.Cl [GW466413],0
10,CS(=O)(=O)c1ccc(-c2nc3n(c2-c2ccncc2)CCC3)cc1 [SKF-105942],0
11,Cc1cc(NCC(c2ccccc2)c2ccccc2)nc(NCc2ccc(C(F)(F)F)cc2)n1 [GW497681],0
12,Cl.NC(=O)c1cccc(Nc2nccc(Nc3ccc(Oc4cccc(Cl)c4)c(Cl)c3)n2)c1 [GW659008],0
13,CC(C)(C)c1ccc(C(=O)Nc2cn3cc(Cl)ccc3n2)cc1,10
14,O=c1cc(N2CCOCC2)nc2n(Cc3cccc(Cl)c3Cl)ccn12 [GSK2286295],0
15,CCCc1ccc(S(=O)(=O)NC2CCN(c3ccnc(Nc4ccc(F)cc4)n3)C2)cc1 (centres unmarked) [GSK1379715],0
16,O=S(=O)(c1ccc(-c2ccnc3[nH]ccc23)cc1)N1CCCC1 [GSK846226],0
17,COc1ccc(C2=C(Nc3cccc(C(=O)O)c3)C(=O)NC2=O)cc1 [SB-390765],28
